The source of these data is PubChem BioAssay AID743314 (Broad Institute, 2014).

For this assay, the target named is Endoplasmic reticulum aminopeptidase 1 (Homo sapiens) (UniProt Q9NZ08). Put plainly: ERAP1 aminopeptidase inhibitors, dose response, biochemical, cherry-pick, set 2, plate reader (AID 743314).

Each structure is given as a SMILES string. Measured potencies and affinities stand elsewhere. Results filed as inconclusive are left out. Active and inactive are the calls of the source.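 Rule for the calls: active = fitted half-maximal concentration no higher than twice the top tested dose, in every repeat run; inconclusive = repeat runs disagree, poor fit, or flat partial inhibition; inactive = the rest.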

Chain of Endoplasmic reticulum aminopeptidase 1 (Homo sapiens) (Q9NZ08 whole entry, looked up): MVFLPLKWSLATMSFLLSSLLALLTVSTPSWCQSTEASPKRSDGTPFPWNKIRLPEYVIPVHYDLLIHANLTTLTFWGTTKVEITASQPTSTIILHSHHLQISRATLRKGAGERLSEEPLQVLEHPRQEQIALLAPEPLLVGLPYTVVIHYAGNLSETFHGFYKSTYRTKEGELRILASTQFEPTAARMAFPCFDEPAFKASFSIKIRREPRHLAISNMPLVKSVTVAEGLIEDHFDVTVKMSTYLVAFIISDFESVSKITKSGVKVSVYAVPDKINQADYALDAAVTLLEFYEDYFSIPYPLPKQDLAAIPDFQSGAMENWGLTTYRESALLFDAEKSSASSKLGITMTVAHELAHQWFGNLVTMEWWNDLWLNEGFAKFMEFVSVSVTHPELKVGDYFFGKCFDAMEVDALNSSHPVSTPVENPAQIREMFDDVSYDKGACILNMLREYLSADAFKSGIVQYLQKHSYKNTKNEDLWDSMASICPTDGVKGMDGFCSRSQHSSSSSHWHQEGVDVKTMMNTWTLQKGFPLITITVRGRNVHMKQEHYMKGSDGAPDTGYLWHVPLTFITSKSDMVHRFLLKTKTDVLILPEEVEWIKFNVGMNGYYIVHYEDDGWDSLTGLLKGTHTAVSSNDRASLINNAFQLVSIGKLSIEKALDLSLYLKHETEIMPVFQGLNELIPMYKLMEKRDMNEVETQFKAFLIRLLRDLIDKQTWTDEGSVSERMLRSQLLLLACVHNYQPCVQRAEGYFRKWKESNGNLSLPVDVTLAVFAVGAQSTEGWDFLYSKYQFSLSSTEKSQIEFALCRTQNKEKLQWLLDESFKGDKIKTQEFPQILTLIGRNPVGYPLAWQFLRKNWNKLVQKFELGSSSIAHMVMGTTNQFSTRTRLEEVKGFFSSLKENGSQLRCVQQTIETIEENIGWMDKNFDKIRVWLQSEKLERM

For `COc1ccc(CN(C)C[C@H]2OCCCC[C@@H](C)Oc3ccc(NS(=O)(=O)c4cccs4)cc3C(=O)N([C@H](C)CO)C[C@@H]2C)cc1`, the call was inactive.
The entry for `N#Cc1ccccc1OCC(=O)OCC(=O)c1ccc2c(c1)NC(=O)CO2` is “inactive”.
With `CCOC(=O)c1[nH]c2ccc(Br)cc2c1NC(=O)CCN1CCOCC1` the entry was “inactive”; with `CSc1cccc(NC(=O)CCCNC(=O)c2ccc(Cl)cc2)c1`, “inactive”.
Consider `C[C@@H]1CN([C@H](C)CO)C(=O)c2cc(NC(=O)CCN3CCOCC3)ccc2O[C@H]1CN(C)S(=O)(=O)c1ccccc1`, for which the call was inactive.
Turning to `CCn1cc(CN2CCCC(C(=O)Nc3ccc(-c4nc5ccccc5[nH]4)cc3)C2)c(C)n1` (stereo not drawn), the call was inactive.
Take `C[C@H](CO)N1C[C@H](C)[C@H](CN(C)Cc2ccc(C(=O)O)cc2)Oc2c(NC(=O)Nc3ccccc3)cccc2C1=O`: the compound was classed as inactive.
With `Cc1oc2c(c(C)cc3oc(=O)c(CC(=O)N[C@H](C(=O)O)C(C)C)c(C)c32)c1C`, the outcome was inactive.
Consider `O=C(C[C@H]1CC[C@H](NC(=O)C2CCOCC2)[C@H](CO)O1)NCc1ccncc1`, for which the result was inactive.
Consider `O=C(COC(=O)c1ccc(CO)cc1)Nc1ccc2ccccc2c1`, for which the compound was classed as inactive.
With `C[C@@H]1CN([C@@H](C)CO)C(=O)c2cc(NS(=O)(=O)c3ccc(Cl)cc3)ccc2O[C@@H](C)CCCCO[C@@H]1CN(C)C`, the outcome was inactive.
`C[C@H]1CN([C@@H](C)CO)C(=O)c2cccc(NC(=O)Nc3ccc(C(F)(F)F)cc3)c2O[C@H]1CN(C)C`: the compound was classed as inactive.
With `COc1ccc2c3c([nH]c2c1)[C@H](CO)N(CC1CC1)CC31CCN(C(=O)c2ccccc2F)CC1` the entry was “inactive”.
The entry for `O=C(c1ccc(F)cc1)N1CC2(C1)[C@@H](c1ccccc1)[C@@H](CO)N2Cc1ccccn1` is “inactive”.
Turning to `CN1CCN(S(=O)(=O)c2cccc(C(=O)Nc3cc(Cl)ccc3N3CCOCC3)c2)CC1`, the compound was called inactive.
As for `Cc1noc(C)c1NC(=O)N(C)C[C@H]1Oc2c(NC(=O)Nc3ccc(F)cc3)cccc2C(=O)N([C@@H](C)CO)C[C@H]1C`, the result was inactive.
For `Cc1ccc(S(=O)(=O)N(C)C[C@@H]2Oc3ccc(NC(=O)c4ccncc4)cc3C(=O)N([C@H](C)CO)C[C@H]2C)cc1`, the compound was called inactive.
`COc1ccc(CN(C)C[C@H]2OCCCC[C@@H](C)Oc3ccc(NS(=O)(=O)c4cccs4)cc3C(=O)N([C@@H](C)CO)C[C@@H]2C)cc1`: the compound was called inactive.
Consider `COc1ccc(CN(C)C[C@@H]2OCCCC[C@H](C)Oc3ccc(NS(=O)(=O)c4cccs4)cc3C(=O)N([C@H](C)CO)C[C@@H]2C)cc1`, for which the compound was called inactive.
Turning to `CC(C)NC(=O)N[C@@H]1CC[C@@H](CCNS(=O)(=O)c2ccc(Cl)cc2)O[C@@H]1CO`, the result was inactive.
For the compound `Cc1ccc(NC(=O)C2CCN(C(=O)c3cccs3)CC2)c(C)c1`, the compound was called inactive.
For the compound `COc1ccc(NC(=O)Nc2ccc3c(c2)C(=O)N([C@@H](C)CO)C[C@@H](C)[C@H](CN(C)Cc2ccc(C(=O)O)cc2)OCCCC[C@H](C)O3)cc1`, the outcome was inactive.
With `CCOC(=O)C1CCN(S(=O)(=O)c2ccc3c(c2)CC(=O)N3C)CC1` the entry was “inactive”.
For the compound `COc1ccc(CN(C)C[C@H]2OCCCC[C@H](C)Oc3ccc(NS(=O)(=O)c4cccs4)cc3C(=O)N([C@H](C)CO)C[C@@H]2C)cc1`, the compound was called inactive.
With `Cc1noc(C)c1NC(=O)N(C)C[C@H]1Oc2c(NC(=O)Nc3ccc(F)cc3)cccc2C(=O)N([C@H](C)CO)C[C@@H]1C` the entry was “inactive”; with `C[C@@H]1CN([C@H](C)CO)C(=O)c2cccc(NC(=O)Nc3ccc(C(F)(F)F)cc3)c2O[C@H]1CN(C)C`, “inactive”.
In the case of `CC(=O)NC(CC(=O)NCCOc1ccccc1F)c1ccccc1` (stereo not drawn), the call was inactive.
With `C[C@H](CO)N1C[C@H](C)[C@@H](CN(C)C)Oc2c(NC(=O)Nc3ccc(C(F)(F)F)cc3)cccc2C1=O` the entry was “inactive”.
Turning to `O=S(=O)(Nc1cccc(-c2cn3c(n2)SCC3)c1)c1ccccc1F`, the compound was called inactive.
`CCCN1[C@@H]2Cn3c(ccc(-c4cccnc4)c3=O)[C@H]1[C@@H](C(=O)NCCc1cn(C)cn1)[C@@H]2CO`: the compound was called inactive.
Regarding `CCCNC(=O)C[C@@H]1CC[C@@H]2[C@H](COC[C@H](O)CN2C(=O)Nc2cccc(Cl)c2)O1`, the result was inactive.
Take `O=C(NCc1ccccc1Cl)c1cc(=O)[nH]c2ccccc12`: the compound was called inactive.
Turning to `O=C(CSc1nnc2ccc(-c3ccc(F)cc3)nn12)N1CCCC1`, the compound was called inactive.
Consider `C[C@H](CO)N1C[C@H](C)[C@H](CN(C)CC2CCCCC2)Oc2ncc(-c3ccc(F)cc3)cc2C1=O`, for which the result was inactive.
`CCC(C)N(C(=O)COC(=O)c1nc2nc(C)cc(C)n2n1)C1CCS(=O)(=O)C1` (stereo not drawn): the call was inactive.
The entry for `CCCC#Cc1ccc2c(c1)O[C@H](CN(C)Cc1ccncc1)[C@@H](C)CN([C@H](C)CO)S2(=O)=O` is “inactive”; for `CCN(Cc1ccc(OC)c(F)c1)C(=O)C1CCCO1` (stereo not drawn) it is “inactive”; for `COc1ccc2c3c(n(C)c2c1)[C@H](CO)N(C)CC31CN(C(=O)c2cccnc2)C1` it is “inactive”.
